Assay [1] deals with Plasmodium falciparum Sir2 (PF13_0152, Sir2A). Nature of the assay: pfSir2 binders on small-molecule microarrays, primary screen, biochemical, small-molecule microarray, 635 nm fluorescence (AID 1098).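 Note: score merges spot fluorescence intensity with its signal-to-noise ratio.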 The conditions noted are these: small-molecule microarray binding, fluorescence 635 nm; higher = more signal.
Assay [2] in a line: small-molecule microarray binders of probe aDKK1, primary screen, biochemical, biotinylated probe, 635/667 nm fluorescence (AID 1099).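 Note: score merges 667nm spot fluorescence with signal to noise across triplicate slides.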 The following applies: higher = more signal.
A short description of assay [3]: small-molecule microarray binders of probe aCHRDL2, primary screen, biochemical, biotinylated probe, 635/667 nm fluorescence (AID 1100). The conditions noted are these: higher = more signal.
The nature of assay [4]: splicing luciferase reporter signal modulators, primary screen, spliceosome inhibition project, cell-based, HEK293, splice +/- reporter (AID 1101).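 Note: HEK293 cells carrying a splicing-competent luciferase reporter gene; test concentration not given here.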 The following applies: luminescence, 24 h, higher = more signal, called active from +8 up or from −8 down. Background: Reporter assays use an easily measured gene product as a stand-in for the process of interest.
Assay [5] addresses Fibroblast growth factor 10 (Homo sapiens) (UniProt O15520). As to the kind of experiment: FGF10 binders on small-molecule microarrays, primary screen, biochemical, small-molecule microarray, 635 nm fluorescence (AID 1102). The following applies: FGF10 binding, fluorescence 635 nm, higher = more signal.
In assay [6] the test system is glycogen synthase kinase-3 (GSK3A per assay name; protocol says GSK3B). As to the kind of experiment: GSK3 binders on small-molecule microarrays, primary screen, biochemical, small-molecule microarray, 635 nm fluorescence, GSK3A (AID 1103). Note: the record names both GSK3A and GSK3B. The following applies: small-molecule microarray binding, fluorescence 635 nm; higher = more signal.
Assay [7] addresses Epidermal growth factor receptor (Homo sapiens) (UniProt P00533). Nature of the assay: EGFR binders on small-molecule microarrays, primary screen, biochemical, small-molecule microarray, 635 nm fluorescence (AID 1104).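 Note: score merges 667 nm emission intensity with spot signal to noise over triplicate slides.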 The conditions noted are these: EGFR binding, higher = more signal.
The target in assay [8] is Follistatin-related protein 3 (Homo sapiens) (UniProt O95633). Nature of the assay: FSTL3 binders on small-molecule microarrays, primary screen, biochemical, small-molecule microarray, 635 nm fluorescence (AID 1105).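 Note: score merges emission near 667 nm and signal to noise per printed spot across three slides.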 The following applies: FSTL3 binding, higher = more signal.
For assay [9], the target named is Dickkopf-related protein 1 (Homo sapiens) (UniProt O94907). As to the kind of experiment: DKK1 binders on small-molecule microarrays, primary screen, biochemical, small-molecule microarray, 635 nm fluorescence scan (AID 1106).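 Note: score merges emission near 667 nm with signal to noise over three replicate slides.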 The conditions noted are these: DKK1 binding, higher = more signal.
Assay [10] concerns Inhibin beta A chain (activin A). As to the kind of experiment: INHBA (activin A) binders on microarrays, primary screen, biochemical, small-molecule microarray, 635 nm fluorescence scan (AID 1107).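 Note: mouse activin A protein probed at 4.33 µg/mL on printed slides; score merges bound-protein fluorescence near 667 nm with spot signal-to-noise.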 The conditions noted are these: small-molecule microarray binding, higher = more signal.
Assay [11] relates to Human papillomavirus type 1a protein E7 (residues 44-93). As to the kind of experiment: HPV1a E7 fragment binders on microarrays, primary screen, biochemical, small-molecule microarray, residues 44-93, 635 nm fluorescence (AID 1108).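 Note: E7 fragment applied at 1 µg/mL in TBST for 1 h at 4 C; score combines spot fluorescence with its signal to noise ratio.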 The conditions noted are these: small-molecule microarray binding, fluorescence 635 nm; higher = more signal.
The nature of assay [12]: modulators of HCV replicon luciferase signal, primary screen, HCV replication inhibitor project, Huh7 cells, luciferase reporter (AID 1109).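 Note: huh7 hepatoma cells harbouring a luciferase neomycin HCV replicon reporter; luciferase luminescence as measure of HCV replicon replication; test concentration not given here.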 The following applies: 48 h, higher = more signal. (In antiviral work, replicon cells carry a viral genome segment that copies itself.)
The target of assay [13] is Left-right determination factor 2 (Homo sapiens) (UniProt O00292). Nature of the assay: LEFTY2 binders on small-molecule microarrays, primary screen, biochemical, small-molecule microarray, 635 nm fluorescence scan (AID 1110). The following applies: LEFTY2 binding, higher = more signal.
Assay [14] concerns the target Calmodulin-1 (Homo sapiens) (UniProt P0DP23). As to the kind of experiment: CALM1 binders on microarrays, EGTA buffer, profiling panel, biochemical, small-molecule microarray, Cy5-labelled CALM1 (AID 1111).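 Note: labelled calmodulin applied in Tris saline Tween buffer holding calcium plus EGTA and DTT.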 The following applies: Cy5-CALM1 binding fluorescence, higher = more signal.
The target is the same in assay [15]. As to the kind of experiment: calcium-bound CALM1 binders on microarrays, profiling panel, artefact control for SMM control-protein annotation, biochemical, small-molecule microarray, Cy5-labelled CALM1, plus calcium (AID 1112).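 Note: score merges spot fluorescence with signal to noise from triplicate slides.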 The conditions noted are these: Cy5-CALM1 binding fluorescence, higher = more signal.
Assay [16] is described as follows: small-molecule microarray binders of probe aWnt5a, primary screen, biochemical, biotinylated probe, 635/667 nm fluorescence (AID 1113).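 Note: score merges 667 nm fluorescence intensity with signal-to-noise per printed feature.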 The conditions noted are these: higher = more signal.
Assay [17] can be described thus: small-molecule microarray binders of probe aShh, primary screen, biochemical, biotinylated probe, 635/667 nm fluorescence (AID 1114).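 Note: probe is biotin-labelled aShh protein from a stem cell growth factor screen; measures binding of labelled protein to compounds printed on the slide; score merges feature fluorescence at 667 nm with signal-to-noise.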 The conditions noted are these: higher = more signal.
Assay [18] in a line: small-molecule microarray binders of probe aNog, primary screen, biochemical, biotinylated probe, 635/667 nm fluorescence (AID 1115).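 Note: probe is biotinylated aNog protein used at 0.15 µg/mL for 1 h at 4 C; z-score combines 667 nm fluorescence of each spot with its signal to noise.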 The conditions noted are these: higher = more signal.
In assay [19] the target is Torsin-1A-interacting protein 1 (Homo sapiens) (UniProt Q5JTV8). As to the kind of experiment: LAP1 binders from COS7 cell lysate, primary screen, small-molecule microarray, 635/667 nm fluorescence (AID 1116). The following applies: COS7-hLAP1 lysate binding, 635 nm fluorescence, higher = more signal.
In assay [20] the target is Alpha-bungarotoxin (Bungarus multicinctus) (UniProt P60615). Nature of the assay: alpha-bungarotoxin binders on microarray, profiling panel, artefact control for SMM control protein annotation, biochemical, small-molecule microarray, Alexa647 label, 635/667 nm fluorescence (AID 1117). The following applies: alpha-BTX-A647 binding fluorescence, higher = more signal.

Calls of active or inactive are those of the source.

Chain of Fibroblast growth factor 10 (Homo sapiens) (O15520 whole entry, looked up): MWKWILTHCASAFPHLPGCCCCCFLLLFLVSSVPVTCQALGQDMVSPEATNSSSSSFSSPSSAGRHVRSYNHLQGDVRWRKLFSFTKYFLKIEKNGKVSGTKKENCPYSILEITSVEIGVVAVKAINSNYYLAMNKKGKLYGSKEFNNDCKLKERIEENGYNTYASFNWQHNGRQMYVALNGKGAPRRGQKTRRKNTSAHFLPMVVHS
Chain of Dickkopf-related protein 1 (Homo sapiens) (O94907 whole entry, looked up): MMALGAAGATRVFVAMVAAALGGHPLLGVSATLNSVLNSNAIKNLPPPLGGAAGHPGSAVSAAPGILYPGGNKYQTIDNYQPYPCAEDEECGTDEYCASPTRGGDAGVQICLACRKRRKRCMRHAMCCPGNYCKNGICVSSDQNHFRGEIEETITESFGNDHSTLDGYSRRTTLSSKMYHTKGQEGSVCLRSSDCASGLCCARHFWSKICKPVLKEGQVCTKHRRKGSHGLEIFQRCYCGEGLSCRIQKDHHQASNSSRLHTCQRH
Chain of Epidermal growth factor receptor (Homo sapiens) (P00533 whole entry, looked up): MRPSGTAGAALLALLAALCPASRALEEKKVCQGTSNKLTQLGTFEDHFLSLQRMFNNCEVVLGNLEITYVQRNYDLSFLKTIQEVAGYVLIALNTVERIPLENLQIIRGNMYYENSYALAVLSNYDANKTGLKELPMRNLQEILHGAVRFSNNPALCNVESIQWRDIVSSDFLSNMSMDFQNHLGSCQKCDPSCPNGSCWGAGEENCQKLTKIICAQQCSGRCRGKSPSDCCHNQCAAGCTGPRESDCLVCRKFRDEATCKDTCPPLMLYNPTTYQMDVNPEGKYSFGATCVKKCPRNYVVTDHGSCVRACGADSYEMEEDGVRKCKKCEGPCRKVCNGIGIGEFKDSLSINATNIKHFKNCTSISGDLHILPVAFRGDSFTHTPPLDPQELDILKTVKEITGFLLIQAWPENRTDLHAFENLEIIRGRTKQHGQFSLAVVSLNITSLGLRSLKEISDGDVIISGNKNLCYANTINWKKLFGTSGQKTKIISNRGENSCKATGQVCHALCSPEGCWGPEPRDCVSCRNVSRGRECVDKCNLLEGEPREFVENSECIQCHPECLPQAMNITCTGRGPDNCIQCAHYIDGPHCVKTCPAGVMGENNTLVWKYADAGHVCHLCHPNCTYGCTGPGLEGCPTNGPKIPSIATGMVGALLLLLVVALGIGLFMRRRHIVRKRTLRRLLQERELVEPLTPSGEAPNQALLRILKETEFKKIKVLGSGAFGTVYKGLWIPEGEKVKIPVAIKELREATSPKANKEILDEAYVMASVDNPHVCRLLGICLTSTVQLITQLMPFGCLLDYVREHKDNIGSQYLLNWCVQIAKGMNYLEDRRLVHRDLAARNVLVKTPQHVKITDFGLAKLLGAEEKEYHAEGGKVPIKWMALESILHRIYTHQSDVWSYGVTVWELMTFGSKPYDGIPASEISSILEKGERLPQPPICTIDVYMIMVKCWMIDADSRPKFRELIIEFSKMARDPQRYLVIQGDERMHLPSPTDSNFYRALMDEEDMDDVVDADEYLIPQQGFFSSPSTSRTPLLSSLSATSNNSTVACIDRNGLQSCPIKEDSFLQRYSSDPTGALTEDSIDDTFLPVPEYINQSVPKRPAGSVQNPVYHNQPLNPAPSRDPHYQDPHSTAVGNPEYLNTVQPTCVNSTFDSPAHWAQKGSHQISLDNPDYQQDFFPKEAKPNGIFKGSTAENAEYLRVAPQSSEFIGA
Chain of Left-right determination factor 2 (Homo sapiens) (O00292 whole entry, looked up): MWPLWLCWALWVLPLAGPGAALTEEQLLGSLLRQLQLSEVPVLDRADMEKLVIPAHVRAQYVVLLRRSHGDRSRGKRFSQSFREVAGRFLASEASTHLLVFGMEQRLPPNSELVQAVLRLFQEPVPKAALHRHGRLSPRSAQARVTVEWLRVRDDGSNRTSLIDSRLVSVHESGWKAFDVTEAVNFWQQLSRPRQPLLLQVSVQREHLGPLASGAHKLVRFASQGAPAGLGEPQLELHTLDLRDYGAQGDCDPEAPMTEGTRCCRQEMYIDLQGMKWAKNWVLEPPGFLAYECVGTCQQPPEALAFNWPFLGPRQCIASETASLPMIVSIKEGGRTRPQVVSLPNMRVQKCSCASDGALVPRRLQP
Chain of Torsin-1A-interacting protein 1 (Homo sapiens) (Q5JTV8 whole entry, looked up): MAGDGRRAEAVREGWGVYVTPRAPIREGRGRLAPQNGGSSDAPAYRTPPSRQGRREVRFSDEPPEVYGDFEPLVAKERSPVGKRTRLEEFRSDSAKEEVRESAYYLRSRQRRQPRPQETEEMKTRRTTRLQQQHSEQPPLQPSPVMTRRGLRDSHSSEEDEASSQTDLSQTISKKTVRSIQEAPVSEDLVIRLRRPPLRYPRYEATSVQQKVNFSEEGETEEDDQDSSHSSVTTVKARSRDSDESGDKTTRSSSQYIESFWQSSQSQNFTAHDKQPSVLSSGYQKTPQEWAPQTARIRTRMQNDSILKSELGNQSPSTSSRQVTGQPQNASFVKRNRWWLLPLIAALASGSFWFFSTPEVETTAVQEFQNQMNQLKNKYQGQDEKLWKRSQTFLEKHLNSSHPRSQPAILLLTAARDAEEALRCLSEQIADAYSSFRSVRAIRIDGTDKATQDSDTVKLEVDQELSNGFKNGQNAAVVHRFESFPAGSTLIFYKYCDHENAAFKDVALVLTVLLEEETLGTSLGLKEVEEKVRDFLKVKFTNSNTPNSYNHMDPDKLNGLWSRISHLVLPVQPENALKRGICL
Chain of Follistatin-related protein 3 (Homo sapiens) (O95633 whole entry, looked up): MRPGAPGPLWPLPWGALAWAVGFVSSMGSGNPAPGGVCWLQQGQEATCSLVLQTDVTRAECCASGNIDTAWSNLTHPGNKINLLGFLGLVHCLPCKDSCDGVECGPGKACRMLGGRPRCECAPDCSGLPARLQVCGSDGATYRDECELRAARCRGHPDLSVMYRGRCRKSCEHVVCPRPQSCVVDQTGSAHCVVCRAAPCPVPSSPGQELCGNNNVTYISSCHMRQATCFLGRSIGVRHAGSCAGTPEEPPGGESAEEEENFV
Chain of Alpha-bungarotoxin (Bungarus multicinctus) (P60615 whole entry, looked up): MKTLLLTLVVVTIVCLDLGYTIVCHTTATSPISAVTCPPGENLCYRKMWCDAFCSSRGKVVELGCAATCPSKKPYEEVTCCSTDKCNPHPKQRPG

Regarding `C=CCNC(=O)[C@H]1[C@@H]2C(=O)O[C@@H](c3ccccc3)[C@@H](c3ccccc3)N2[C@@H](c2ccc(OCCO)cc2)[C@]12C(=O)N(C(=O)OCCOC)c1ccc(C#CCNC(N)=O)cc12`, the composite z-score is 1.27 in [1]; 0.02 in assay [2]; 0.687 in assay [3]; 1.3 in [5]; 0.998 in assay [6]; 0.686 in [7]. Besides, the composite z-score in [8] was found to be 0.989; in assay [9], 0.998; in assay [10] it was 0.823; in assay [11], 1.06; in assay [13], 0.716; in [14], 1.17. Moreover, the composite z-score in assay [15] worked out at 0.152; in assay [16], 0.291; in [17], 0.194; in [18], 0.49; in assay [19], 1.33; in assay [20] it was 2.1. Besides, the z-score in assay [4] was 0.0908 (inactive); in assay [12], -0.197.
Take `CCOC(=O)C[C@H]1[C@H](OC(=O)c2ccc(-c3ccccc3)cc2)[C@@H](NC(=O)c2ccc(-c3ccccc3)cc2)c2cc(OCCCO)ccc2N1C(=O)c1ccccc1`: the composite z-score in assay [1] turned out to be 0.518; in [2], 0.685; in assay [3], 0.365; in [5], 0.79; in [6], 0.477; in [7] it was 0.101. Moreover, the composite z-score in [8] was 0.719; in [9], 0.69; in assay [10], -0.12; in [11] it was 1.01; in assay [13] it was 0.71; in assay [14], 1.1. In addition, the composite z-score was 0.912 in assay [15]; -0.0721 in [16]; 0.0278 in assay [17]; 0.412 in assay [18]; 0.322 in assay [19]; 1.14 in assay [20]. Moreover, the z-score was 0.594 (inactive) in assay [4] and -1.22 in assay [12].
For `C=C(COC)C(=O)CC[C@H](OC(C)=O)c1ccccc1OCCO`, the composite z-score was 0.858 in assay [1]; -0.348 in assay [2]; 0.151 in [3]; 1.5 in assay [5]; -0.41 in assay [6]; -0.567 in assay [7]. Also, the composite z-score in assay [8] was -0.262; in assay [9] it was 0.0024; in [10], 1.13; in assay [11], 0.0337; in assay [13] it was -0.0181; in [14] it was -0.714. Further, the composite z-score was -1.1 in assay [15]; -0.15 in assay [16]; -0.223 in [17]; -0.397 in [18]; 1.59 in assay [19]; -0.15 in assay [20]. Moreover, the z-score in assay [4] is -0.0648 (inactive); in assay [12], -1.94.
With `[N-]=[N+]=NCc1ccccc1C[C@@]1(C(N)=O)N=C(c2ccc(OCCCO)cc2)O[C@@H]1c1ccccc1N=[N+]=[N-]`, the composite z-score in assay [1] is 1.51; in assay [2] it was 0.747; in [3], 1.13; in assay [5], 0.839; in assay [6] it was 1.19; in [7], -0.547. For the same compound, the composite z-score in [8] was -0.239; in assay [9], -0.38; in [10], -0.217; in [11], 1.05; in [13] it was -0.654; in [14] it was 1.09. Besides, the composite z-score in [15] is 0.237; in [16], 0.0088; in assay [17], 0.199; in assay [18] it was -0.561; in assay [19] it was 1.71; in [20] it was 0.775. Also, the z-score was -0.397 (inactive) in assay [4] and -0.489 in assay [12].
`COc1ccc([Si](C)(C)[C@H]2[C@H](CC(=O)N(CCO)Cc3ccccc3)O[C@@]3(C(=O)N(Cc4cccc(N5CCCCC5=O)c4)c4ccccc43)[C@@H]2C)cc1`: the composite z-score in [1] was 0.535; in assay [2], -0.147; in [3], -0.13; in [5], 0.114; in assay [6] it was -0.0519; in assay [7], -0.0805. In addition, the composite z-score is 0.436 in assay [8]; 0.327 in assay [9]; 0.167 in assay [10]; 0.558 in assay [11]; 0.384 in assay [13]; -0.0075 in assay [14]. The composite z-score in assay [15] was 0.117; in [16], -0.147; in assay [17], 0.235; in [18], -0.0863; in [19] it was -0.0746; in [20], 0.595. In addition, the z-score in assay [4] is -2.32 (inactive); in assay [12], -4.06.

These data come from PubChem BioAssay.
